Source: PubChem BioAssay (NCI)
Where “and” joins values, the source holds several entries; their conditions need not be identical. Equal values may be shown once. This is part of a sample that, as a whole, favours compounds with a hit. Of some 83,000 tested, about 20% had one in any assay.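 96-well plates, one dose, 48 hours. Percent growth reported; active if below 10.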 Calls of active or inactive are those of the source.

What follows are molecules tested on HL-60(TB) leukemia (assay: NCI-60 one-dose screen, 48 h (100 = growth as untreated, 0 = no growth, -100 = all killed)). Conditions: 10 µM unless noted.

Row | SMILES | growth
1 | CCOC(=O)c1sc(NS(=O)(=O)c2ccccc2)nc1C | 153% (inactive)
2 | CCCCn1c(-c2ccc(F)cc2)nc2cc(OC)c(OC)cc2c1=O | 67.1% (inactive)
3 | O=C(Nc1ccc(Cl)cc1)c1cc(-c2ccc(F)cc2)c2sc(=O)[nH]c2n1 | -30.6% (active)
4 | CCSc1nc(NC)c2cc(-c3ccc(C(F)(F)F)cc3)ccc2n1 | 98.3% (inactive)
5 | Cc1ccc(-c2nc([P+](c3ccccc3)(c3ccccc3)c3ccccc3)c(N3CCOCC3)o2)cc1 | -27.7% (active)
6 | COC12C=C/C(=C(/C(=O)OCc3ccncc3)C(=O)CCCCCCCCC3(OC)C=C/C(=C(/C(=O)OCc4ccncc4)C(=O)CCCCCCCC1)O3)O2 | -22.9% (active)
7 | Cc1nc2ncnc(Cl)c2[nH]1 | 75.4% (inactive)
8 | CCCCNC(=O)CC1=C(C)/C(=C/c2[nH]c(-c3ccc[nH]3)cc2OC)N=C1C | 12.9% (inactive)
9 | O=[N+]([O-])c1cccc2cc(S(=O)(=O)O)ccc12 | 76.9% (inactive)
10 | CNc1ccc(O)cc1 | 103% (inactive) and 93% (inactive)
11 | CCN1CCN(C(=O)[C@]23CCC(C)(C)C[C@H]2C2=CC[C@@H]4[C@@]5(C)CC/C(=N/O)C(C)(C)[C@@H]5CC[C@@]4(C)[C@]2(C)CC3)CC1 | -9.73% (active)
12 | OCCOc1c(Cl)cc(Cl)cc1Cl | 118% (inactive)
13 | COc1cc(NC(N)=NCCC(C)(C)c2ccc(C(F)(F)F)cc2)ncc1C#N | -34.6% (active)
14 | CC(C)(C)c1nc2c(s1)c1nc(N)ncc1c1ccc(NS(=O)(=O)c3c(F)cccc3F)c(F)c12 | 79.9% (inactive)
